# Experimental data published in PubChem BioAssay AID731 (The Scripps Research Institute Molecular Screening Center, 2007).
# Screen size: about 200,000 compounds; about 520 (0.26%) were called active. Cut-off read from the data, not from the text of the source: active = activation above about 23%; inactive = the rest. Many of the other results were omitted from the sample, so actives are more common in it than they were.
# Molecular target: Peroxisome proliferator-activated receptor gamma (Homo sapiens) (UniProt P37231)
# Sequence (P37231 whole entry, looked up): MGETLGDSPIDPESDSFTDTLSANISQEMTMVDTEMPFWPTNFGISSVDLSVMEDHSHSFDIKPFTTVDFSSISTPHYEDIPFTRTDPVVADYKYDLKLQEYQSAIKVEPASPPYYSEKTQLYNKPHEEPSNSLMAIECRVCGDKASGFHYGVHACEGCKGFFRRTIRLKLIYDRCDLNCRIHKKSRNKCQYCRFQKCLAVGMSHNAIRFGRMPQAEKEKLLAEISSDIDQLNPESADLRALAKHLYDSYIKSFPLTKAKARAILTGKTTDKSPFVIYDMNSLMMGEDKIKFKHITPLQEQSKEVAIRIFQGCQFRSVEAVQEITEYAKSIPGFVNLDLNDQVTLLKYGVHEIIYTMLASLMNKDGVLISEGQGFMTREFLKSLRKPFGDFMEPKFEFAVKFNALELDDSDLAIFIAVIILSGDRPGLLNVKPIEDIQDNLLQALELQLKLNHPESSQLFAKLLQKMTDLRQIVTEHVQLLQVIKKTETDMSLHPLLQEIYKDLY
# Assay: PPARgamma agonists recruiting SRC-3 coactivator, primary screen, biochemical (AID 731);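 note: 0% = DMSO and 100% = reference agonist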
# Conditions: biochemical PPARgamma/SRC-3 coactivator recruitment assay; at 8 µM; hits give high values
row,SMILES,activation
1,CSC1=NP(=S)(SC)N(C)c2nc3n(c21)CCC3 (stereo not given),102% (active)
2,CCCCCCN=C(CC)c1c(O)n(CCCC)c(=O)[nH]c1=O,-4.72% (inactive)
3,CCNc1nc2[nH]c(=O)c3c(c2s1)OC(N)=C(C#N)C3c1cccs1 (stereo not given),-2.75% (inactive)
4,CC[N+](CC)(CC)CCCCCCCCCC[N+](CC)(CC)CC,-1.93% (inactive)
5,CCN(CC)c1ccc([N+](=O)[O-])c2cccnc12,4.74% (inactive)
